Source: PubChem BioAssay (NCI)
This is part of a sample that, as a whole, favours compounds with a hit. Of some 83,000 tested, about 20% had one in any assay.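 How to read the values: 0–100, growth inhibition (40 = 60% inhibited); 0, no net growth; -100 to 0, cell death (-40 = 40% of starting cells died; -100 = all dead).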 Values without a mark were called inactive. Activity calls are given as the source filed them. How the source made its calls: active means growth percent below 10; inactive means the rest.

Tests used:
Assay in all cases: NCI-60 one-dose screen, 48 h (100 = growth as untreated, 0 = no growth, -100 = all killed)
Settings in all cases: 10 µM unless noted
[1] = tested on: T-47D breast
[2] = tested on: BT-549 breast
[3] = tested on: MDA-MB-435 melanoma
[4] = tested on: SW-620 colon
[5] = tested on: MCF7 breast
[6] = tested on: HCT-116 colon
[7] = tested on: HCC-2998 colon
[8] = tested on: KM12 colon

Structure (SMILES)	growth [1]	growth [2]	growth [3]	growth [4]	growth [5]	growth [6]	growth [7]	growth [8]
O=C(N(c1ccccc1)c1ccccc1)n1cc(I)c2nc(Cl)nc(Cl)c21	61.2%	47.4%	37.4%	26%	25.5%	25.7%	93.3%	44.1%
Cc1nc2sc(C(=O)Nc3cccc(Br)c3)c(N)c2cc1C(O)c1ccccc1 (stereo not drawn)	43.2%	53.7%	4.05% (active)	31%	21.9%	16.2%	18.2%	22.8%
COC(CC(F)F)c1cn(S(=O)(=O)c2ccc(C)cc2)c2ccccc12 (stereo not drawn)	30.8%	34.9%	-43.8% (active)	12.9%	13.6%	17.2%	63.3%	19.3%
O=c1c2cnn(-c3ccccc3)c2n2c(CN3CCOCC3)nnc2n1-c1ccccc1	81.9%	75.2%	112%	110%	99.3%	78.8%	104%	101%
COC12C=C/C(=C(/C(=O)OCc3ccncc3)C(=O)CCCCCCCCC3(OC)C=C/C(=C(/C(=O)OCc4ccncc4)C(=O)CCCCCCCC1)O3)O2	8.61% (active)	-14.7% (active)	-53.8% (active)	9.25% (active)	-42.2% (active)	-62.2% (active)	-83.4% (active)	-77.2% (active)
CC(C)c1ccc(C(=O)Nc2sc3c(c2C(N)=O)CCC(=O)C3)cc1	-15.8% (active)	-21.9% (active)	-11% (active)	-43.4% (active)	5.13% (active)	-41.1% (active)	14.9%	1.39% (active)
NNc1nc(-c2cccnc2)nc2c1sc(=S)n2-c1ccccc1	62.9%	72.7%	112%	102%	92.5%	76.4%	108%	102%
CC(=O)N1N=C(c2ccc(C(F)(F)F)c(F)c2)CC1c1[nH]c(C)c(C(=O)NCC(F)(F)F)c1C (stereo not drawn)	43.5%	89.9%	76.7%	94.3%	73.6%	34%	72.1%	60.2%
COCCn1cc(-c2nc(-c3cc4cccnc4[nH]3)cs2)c2cc(OC)ccc21	-12.4% (active)	1.78% (active)	52.4%	48.4%	0.765% (active)	30.3%	57.6%	1.17% (active)
C=C(C)[C@@H]1CC[C@]2(CO)CC[C@]3(C)[C@H](CC[C@@H]4[C@@]5(C)CC[C@H](NCO)C(C)(C)[C@@H]5CC[C@]43C)[C@@H]12	-42.9% (active)	74.3%	-84.5% (active)	-79.7% (active)	-62.8% (active)	-62.1% (active)	-63.3% (active)	-77.5% (active)
COc1ccc(/C=N/C2=C(C#N)C(c3ccccc3)c3ccc4ccccc4c3O2)cc1 (stereo not drawn)	46.7%	12.9%	-56.3% (active)	24.3%	12.2%	10.3%	-6.81% (active)	17.5%
Cn1cc(-c2ccc3nc(-c4ccc(CC(=O)ONc5cc(C(C)(C)C)on5)cc4)cnc3c2)cn1	24.2%	29.6%	34.4%	40.6%	53.1%	16.7%	41.8%	11%
O=C1c2ccc3c4c5ccc(c24)C(=O)N1CCCOCCCCOCCCNCc1ccc(cc1)CNCCCOCCCCOCCCN(C3=O)C5=O	-48.7% (active)	68.7%	-95.4% (active)	-37.8% (active)	-58.3% (active)	-62.9% (active)	-75% (active)	-30.4% (active)
CC(C)(C)[Si](C)(C)OC1[C@@H](CNC(=O)NC(=O)NC(N)=O)O[C@@H](n2cnc3c(NC(=O)Nc4ccccc4)ncnc32)[C@H]1O[Si](C)(C)C(C)(C)C (stereo partly drawn)	82.8%	95.4%	68.9%	55.9%	57.9%	20.5%	85.8%	61.5%
COc1ccc(-c2cc(-c3cc(OC)c(OC)c(OC)c3)c(C#N)c(=O)n2CCCCC(=O)NO)cc1	50.7%	92.7%	37.7%	47.9%	66.5%	25.1%	87.5%	73.1%
Cc1cc(=O)oc2cc(OCc3nn4c(Nc5nc6ccccc6s5)c(-c5ccccc5)nc4s3)ccc12	88.1%	92.6%	88.8%	85.3%	84.1%	85.4%	98.5%	89.6%

Structure (SMILES)	growth [1]	growth [2]	growth [3]	growth [4]	growth [5]	growth [6]	growth [7]	growth [8]
CN1CCN(C(=O)c2ccc(NC(=O)c3cc4c(nn3)NCCN4Cc3cc(Cl)ccc3Cl)cc2)CC1	97.3%	60.1%	61.4%	50.6%	46%	32%	99.8%	21.7%
CCCc1c(OC(=O)c2ccccc2)nc2[nH]c(=O)sc2c1C	89.7%	95.1%	103%	95.3%	92.9%	98%	93.5%	101%
CCCCNC(=O)Oc1ccc(/C(=C(/C)Cc2ccc(OC)cc2)c2ccc(OCCN(CC)CC)cc2)cc1	42.1%	87.1%	66.8%	93.3%	28.5%	42.7%	85.6%	85.1%
COc1ccccc1NC(=O)N=Nc1c(O)[nH]c2ccccc12	68.6%	97.9%	91%	84.4%	59%	93%	94.4%	94.8%
COc1ccc(/C=C(\C#N)n2nnc3ccc(Cl)cc32)cc1	51.1%	68%	-22.8% (active)	11.8%	18.6%	39%	87.3%	39.3%
Cc1nc2sc(C(=O)Nc3ccc(Br)cc3)c(N)c2cc1C(O)c1ccccc1 (stereo not drawn)	45.6%	71.1%	1.03% (active)	45.8%	33.8%	29.9%	76.5%	49.2%
Cc1[nH]c(C(=O)Nc2ccccc2OC2CCNCC2)c(Cl)c1Cl	-4.05% (active)	74.2%	-40.3% (active)	1.77% (active)	-45% (active)	4.55% (active)	43.2%	32.8%
COc1ccc(C(=O)N2c3ccccc3Sc3ccccc32)c(OC)c1	41.5%	16.9%	-43% (active)	24.8%	19.9%	9.42% (active)	12.8%	14.3%
N#Cc1c(-c2ccccc2)[nH]c2ncc(-c3ccccc3)n2c1=O	71.9%	89.1%	102%	101%	71.3%	87%	83.3%	89.8%
CSc1nc2ccccc2cc1/C=[N+](\[O-])c1ccccc1	61.6%	66.1%	45.9%	28.9%	24.9%	10.4%	110%	100%
CCOC(=O)c1cc(C(=O)c2cc(OC)c(OC)c(OC)c2)n2ncccc12	58.5%	37%	-57.2% (active)	33.6%	19.7%	11.8%	28.3%	20.8%
COc1ccc(-c2ccc(=O)oc2-c2cc(OC)c(OC)c(OC)c2)cc1O	67.8%	5.78% (active)	-37.5% (active)	9.8% (active)	1.84% (active)	-67.4% (active)	-2.78% (active)	1.71% (active)
O=C1C(Cl)=C(Nc2ccc(S(=O)(=O)N3CCOCC3)cc2)C(=O)c2ccccc21	69.8%	45.9%	88.1%	32.5%	58.9%	4.7% (active)	106%	64.5%
COc1cc2c(cc1OC)C(C)N(S(N)(=O)=O)CC2 (stereo not drawn)	93.1%	91.8%	110%	107%	103%	89.4%	98.1%	112%
NC(=O)c1cc(I)ccc1NC(=O)/C=C/c1ccccc1	122%	61.5%	-30.5% (active)	9.63% (active)	2.18% (active)	8.52% (active)	-62.3% (active)	8.98% (active)
